Assay results: PubChem BioAssay (NCI)
The panel holds about 83,000 compounds, 20% with a hit somewhere; the sample as a whole holds those more often.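 Growth was measured after 48 h exposure to one concentration of compound in 96-well plates. Values under 10 count as active.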 The source made the active and inactive calls.

These compounds were tested on KM12 colon (assay: NCI-60 one-dose screen, 48 h (100 = growth as untreated, 0 = no growth, -100 = all killed)). Settings: 10 µM unless noted.

SMILES	growth
O=S(=O)(c1ccccc1)N1CCCN(c2nc(-c3ccccc3)nc3nc(-c4ccccc4)oc23)CC1	113% (inactive)
Clc1ccc(-c2cn3ccsc3n2)c(Cl)c1Cl	98.1% (inactive)
O=C(CN1C(=O)/C(=C/c2ccco2)SC1=S)NCCc1c[nH]c2ccc(F)cc12	101% (inactive)
COc1cc(C2C3=C(COC3=O)N(CCO)c3cc4c(cc32)OCCO4)cc(OC)c1OC (stereo not given)	-28.6% (active)
N/C(=N\c1nc2ccccc2s1)NC(=NC1CCCCC1)NC1CCCCC1	27.5% (inactive)
CC(O)c1ncc(/C=C2\SC(=S)N(Cc3ccccc3)C2=O)s1 (stereo not given)	81% (inactive)
COc1ccc2nc3ccccc3c(NCc3ccc(F)cc3)c2c1	28.7% (inactive)
COc1cc(-c2cc(-c3ccc(Nc4ncnc5cc(Cl)ccc45)cc3)nc(N3CCN(C)CC3)n2)cc(OC)c1OC	86.1% (inactive)
O=C(Nc1cccnc1Nc1ccc(Cl)cc1)c1cn(Cc2ccc(F)cc2)nn1	102% (inactive)
N#Cc1c(NC(=O)c2cccs2)[n+]([O-])c2ccc(Cl)cc2[n+]1[O-]	98.6% (inactive)
CCOC(=O)/C=C/c1c(C)[nH]c(=O)[nH]c1=O	93.4% (inactive)
COc1ccc(C2C3=C(COC3=O)N(CCO)c3cc4c(cc32)OCCO4)cc1OC (stereo not given)	23.2% (inactive)
CN1CCN(c2ccc3c(c2)nc(NNC(=O)c2cnccn2)c2cccn23)CC1	19.3% (inactive)
C=CCOC(=O)C1=C(C)NC(=O)NC1c1c(Cl)n(C)c2ccccc12 (stereo not given)	102% (inactive)
COc1ccc(Cl)cc1Nc1nc(C(F)(F)F)ccc1C(=O)N/N=C/c1ccccc1Cl	7.71% (active)
